Assay [1] is described as follows: qHTS assay for measurement of the activity of small molecule inhibitors on Zika virus induced Caspase-3 activity in human iPSC derived neural progenitor cells (hNPCs) (AID 1224857). Also: % of control where 0% means no effect; nearly all actives have a fitted effect of over 65% in size. The method, boiled down: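 Pretreat hNPCs with compound 1 h; infect ZIKV 2 FFU/cell; 6 h 37 C, 5% CO2; Caspase-Glo 3/7, 30 min RT; luminescence; normalize to no-virus and virus-only wells.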
On the technique in general: qHTS replaces the single test concentration by a dilution series.

The nature of assay [2]: qHTS assay for measurement of the activity of small molecule inhibitors on Zika virus induced Caspase-3 activity in human astrocytoma cells (AID 1224859).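 Also: plate controls were ZIKV-infected untreated cells for no effect and uninfected cells for full effect.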 The essentials:
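Human SNB-19 astrocytoma cells in RPMI 1640 with 10% FBS receive compound one hour ahead of Zika virus at 2 FFU/cell. After 6 h infection, caspase-3/7 activity is detected by Caspase-Glo luminescence.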

A short description of assay [3]: qHTS assay to identify small molecule inhibitors of chordoma cells - UCH-1 (AID 1259355). Also: % is scaled to controls: 0 for no effect and ±100 for the full control effect; nearly all actives have a fitted effect of over 55% in size. The method, boiled down:
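A 48hr growth-inhibition format: each drug tested at 15 concentrations together with added auranofin, camptothecin, doxorubicin, rubitecan and topotecan, with cell viability quantified as CellTiter-Glo luminescence.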

Assay [4] in a line: qHTS assay to identify small molecule inhibitors of chordoma cells - UCH-2 (AID 1259356). Also: series mostly up to about 46 µM; % is scaled to controls: 0 for no effect and ±100 for the full control effect.
Assay [5] in a line: qHTS assay for small molecule agonists of the antioxidant response element (ARE) signaling pathway measured by Nrf2-dependant transcriptional activity (AID 720636; active = well fitted curve in the direction sought with a large enough effect in the repeat runs; an effect the other way counts as inactive or inconclusive; also: % of control where 0% means no effect). The method, boiled down:
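Quantitative HTS format in HepG2 cells stably expressing an ARE-luciferase reporter; 16 hr compound treatment at 37 C, luciferase signal detected with ONE-Glo.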

Assay [6] is described as follows: qHTS assay for small molecule agonists of the antioxidant response element (ARE) signaling pathway measured by Nrf2-dependant transcriptional activity - cell viability counter screen (AID 720653; active = well fitted curve in the direction sought with a large enough effect in the repeat runs; an effect the other way counts as inactive or inconclusive; also: potency is read from the fitted curve at half-maximal effect; as to max response: % is scaled to controls: 0 for no effect and ±100 for the full control effect). As to conditions: ARE-bla HepG2 viability, CellTiter-Glo ATP luminescence, 16 h; max response: stronger effect = lower value. The essentials:
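ARE-bla HepG2 cells (2,000/well) rested 5 hrs at 37C/5% CO2, then exposed to compounds in DMSO for 16 hrs. Viability was read in the same wells as intracellular ATP by luminescence, 30 min at room temperature after reagent addition.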

The target in assay [7] is T1, Hexokinase-4 (Homo sapiens) + Glucokinase regulatory protein (Homo sapiens) (UniProt P35557+Q14397). The assay can be described thus: qHTS assay for inhibitors of recombinant human GCK-GKRP interaction: Diaphorase-coupled assay (AID 743205). The method, boiled down: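 A kinetic fluorescence read (Ex 525/Em 590 nm, every minute for 30 minutes) tracked resorufin from a G6PDH-diaphorase coupled GCK reaction. It contained 10 nM GST-GCK, 10 nM FLAG-GKRP, 5 mM glucose, 0.4 mM ATP in Hepes pH 7.6. Normalized to with/without-enzyme DMSO controls.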

The target in assay [8] is T1, Hexokinase-4 (Homo sapiens) + Glucokinase regulatory protein (Homo sapiens). The assay can be described thus: qHTS assay for inhibitors of recombinant human GCK-GKRP interaction: ADP-Glo assay (AID 743206).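 Also: plate controls were DMSO plus enzyme for no effect and no enzyme for full effect.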 The method, boiled down:
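Pin-transferred compounds meet a 15 nM GST-GCK/15 nM FLAG-GKRP/2 uM S6P mix (dispense concentrations). ATP is then added to 0.4 mM final with 5 mM glucose, and the reaction runs 60 min at room temperature. ADP is quantified luminescently.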

For assay [9] the target is unchanged. Put plainly: qHTS assay for inhibitors of recombinant human GCK-GKRP interaction: HTRF assay (AID 743207).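 Also: 0% = DMSO with GCK present and -100% = DMSO wells lacking GCK.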 The method, boiled down:
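After 60 min equilibration at room temperature with anti-FLAG XL665 and anti-GST antibodies, FRET ratio (665/615 nm, excitation 320 nm) was read. Proteins: GST-GCK and FLAG-GKRP, each 5 nM, plus 2 uM S6P, pH 7.1 buffer; GCK-free wells define minimum signal.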

Assay [10] can be described thus: qHTS Assay for Identifying Gametocytocidal Compounds (AID 743244).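 Also: % is scaled to controls: 0 for no effect and ±100 for the full control effect; actives lower the fluorescent signal which means gametocytes are killed.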 Conditions: P. falciparum 3D7 stage III-V gametocytes, alamarBlue, 72 h; max response: stronger effect = lower value. The essentials:
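Compounds are pinned into medium, gametocytes (stage III–V, 3D7, 20,000 cells/well) added, and plates held 72 h at 37 °C in 5% CO2. AlamarBlue follows for 24 h before fluorescence reading.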

The nature of assay [11]: qHTS assay for cell viability of HEK293 cells (AID 743288). Also: nearly all actives have a fitted effect of over 50% in size. Also: potency is read from the fitted curve at half-maximal effect. As to max response: % is scaled to controls: 0 for no effect and ±100 for the full control effect. As to conditions: ATP luminescence (CellTiter-Glo), 18 h; max response: stronger effect = lower value. The method, boiled down: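 Readout is luciferase-coupled ATP content (CellTiter-Glo luminescence, 30 min room temperature) as a measure of metabolically competent cells. Parental HEK293 cells were plated 5 h or more before compound addition, then treated 18 h at 37 C.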

The nature of assay [12]: qHTS assay for cell viability of the p53RE-bla HCT-116 cell line (AID 743292). Also: % is scaled to controls: 0 for no effect and ±100 for the full control effect; nearly all actives have a fitted effect of over 55% in size. The essentials:
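Viability of compound-treated p53RE-bla HCT-116 cells is taken from ATP-dependent luciferase luminescence. Treatment lasts 16 h at 37 C after a 5 h settling period; detection follows 30 min at room temperature.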

Assay [13] in a line: qHTS assay for small molecule antagonists of the retinoid-related orphan receptor gamma (ROR-gamma) signaling pathway - cell viability counter screen (AID 720652; active = well fitted curve in the direction sought with a large enough effect in the repeat runs; an effect the other way counts as inactive or inconclusive;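 also: series mostly up to about 92 µM; compound exposure lasted 16 hr before ATP read; % is scaled to controls: 0 for no effect and ±100 for the full control effect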). The method, boiled down: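 Cytotoxicity counter screen: intracellular ATP (CellTiter-Glo luminescence) measured in the doxycycline-induced CHO RORE-luciferase reporter line after 16 hr compound exposure at 37 C, 5% CO2.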

“And” between values parts separate entries of the source, which are not always exact repeats. Equal values may be shown once. Unmarked numbers belong to inactive results. Results filed as inconclusive are left out. The source made the active and inactive calls. Unless noted, calls follow the shape of the dose curve; as a rule, active = well fitted curve in the direction sought with a large enough effect; inconclusive = small, poorly fitted or top-dose-only effect, or another doubt; inactive = no such curve, though single readings can be large; an effect the other way counts as inactive or inconclusive.

T1 sequence (P35557 whole entry, looked up): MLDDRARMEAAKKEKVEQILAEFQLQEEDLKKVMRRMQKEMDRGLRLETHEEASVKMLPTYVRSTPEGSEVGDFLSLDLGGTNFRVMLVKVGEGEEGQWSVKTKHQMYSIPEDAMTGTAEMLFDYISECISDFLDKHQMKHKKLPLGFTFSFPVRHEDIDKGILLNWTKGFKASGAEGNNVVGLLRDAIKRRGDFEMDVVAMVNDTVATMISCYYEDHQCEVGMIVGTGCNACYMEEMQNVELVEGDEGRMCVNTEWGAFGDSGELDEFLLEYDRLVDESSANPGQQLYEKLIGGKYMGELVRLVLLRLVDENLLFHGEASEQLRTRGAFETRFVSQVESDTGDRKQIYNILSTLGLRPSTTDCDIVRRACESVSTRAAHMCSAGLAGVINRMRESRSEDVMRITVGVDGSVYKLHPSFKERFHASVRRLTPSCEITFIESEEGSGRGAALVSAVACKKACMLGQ
T1 sequence (Q14397 whole entry, looked up): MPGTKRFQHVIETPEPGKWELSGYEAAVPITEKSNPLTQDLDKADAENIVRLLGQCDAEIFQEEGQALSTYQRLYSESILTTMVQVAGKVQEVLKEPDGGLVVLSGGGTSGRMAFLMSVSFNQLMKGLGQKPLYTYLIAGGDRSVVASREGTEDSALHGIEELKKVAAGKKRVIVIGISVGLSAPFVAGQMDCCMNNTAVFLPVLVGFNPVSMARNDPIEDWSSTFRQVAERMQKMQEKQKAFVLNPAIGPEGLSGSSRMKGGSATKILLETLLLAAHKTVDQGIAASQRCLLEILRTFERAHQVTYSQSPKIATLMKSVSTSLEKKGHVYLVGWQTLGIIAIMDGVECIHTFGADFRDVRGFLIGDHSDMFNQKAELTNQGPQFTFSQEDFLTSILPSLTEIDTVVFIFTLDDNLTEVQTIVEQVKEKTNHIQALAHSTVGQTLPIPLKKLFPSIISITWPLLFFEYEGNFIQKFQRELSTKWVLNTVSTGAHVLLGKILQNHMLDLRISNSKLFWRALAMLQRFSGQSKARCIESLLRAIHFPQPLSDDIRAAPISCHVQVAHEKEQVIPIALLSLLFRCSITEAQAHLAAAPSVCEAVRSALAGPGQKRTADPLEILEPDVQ

For the compound `COC(=O)C1=C(C)NC(C)=C(C(=O)OCCN(C)Cc2ccccc2)C1c1cccc([N+](=O)[O-])c1` (configuration not stated), the call in assay [1] and in [2] was inactive. Moreover, the Potency result in assay [3] and in [4] was “inactive” each time.
On to `CC(=O)[C@@]1(O)CC[C@H]2[C@@H]3CCC4=CC(=O)CC[C@]4(C)[C@H]3CC[C@@]21C`, for which the outcome in assay [5], in assay [7], in assay [8], in assay [12], in assay [1] and in assay [2] was inactive. The max response in assay [6] was -7.45%; in assay [10], 5.26% and 15.8%; in [11] it was -17.3%. Also, the Potency entry in [9], in assay [3] and in [4] was “inactive” in each case.
For the compound `NS(=O)(=O)c1cc2c(cc1Cl)NC(C1CC3C=CC1C3)NS2(=O)=O` (configuration not stated), the result in [7], in [8], in assay [1] and in [2] was inactive. Besides, the Potency entry in assay [9], in assay [3] and in [4] was “inactive” throughout. Besides, the max response in [10] is -0.791% and -20.2%.
Take `CCn1cc(C(=O)O)c(=O)c2cc3c(cc21)OCO3`: the outcome in assay [7], in assay [8], in [1] and in assay [2] was inactive. Moreover, the Potency result in [9], in assay [3] and in [4] was “inactive” in each case. Also, the max response in assay [10] is -6.25% and -3.93%.
On to `CCCCOCCOCCOCc1cc2c(cc1CCC)OCO2`, for which the result in assay [5], in [13], in assay [12], in assay [1] and in assay [2] was inactive. Moreover, the max response is -10.7% and -4.66% in [6]; 3.05% in assay [10]; -11.4% and -13.4% in [11]. Moreover, the Potency result in [3] and in [4] was “inactive” each time.
For the compound `Nc1nc(N)c2nc(-c3ccccc3)c(N)nc2n1`, the call in assay [5], in assay [13], in assay [7], in [8], in assay [12] and in assay [1] was inactive. Besides, the compound was called inactive in assay [2]. The Potency in [6] was 25.1 µM (active); in assay [11], 31.6 µM (active). Also, the max response in assay [10] is -2.09% and -8.78%. Moreover, the Potency result in assay [3] and in assay [4] was “inactive” each time.
On to `CN(C)CCCN1c2ccccc2Sc2ccc(C(F)(F)F)cc21`, for which the outcome in [7], in assay [8], in assay [1] and in assay [2] was inactive. For the same compound, the Potency entry in assay [9], in assay [3] and in assay [4] was “inactive” each time.
Regarding `O=C(O)CCCCCCCC(=O)O`, the call in [5], in assay [7], in assay [8], in assay [12], in [1] and in assay [2] was inactive. Also, the max response in assay [6] is -8.37%; in [10], 9% and 10.5%; in assay [11], -0.211%. Also, the Potency entry in assay [3] and in assay [4] was “inactive” each time.
Regarding `COCCOC(=O)C1=C(C)NC(C)=C(C(=O)OC(C)C)C1c1cccc([N+](=O)[O-])c1` (configuration not stated), the outcome in assay [7], in [8], in [1] and in assay [2] was inactive. Moreover, the Potency entry in assay [9], in assay [3] and in [4] was “inactive” each time. In addition, the max response in assay [10] is 18.6% and 13.2%.
For the compound `O=c1[nH]c(=O)n([C@H]2C[C@H](O)[C@@H](CO)O2)cc1Br`, the outcome in [5], in assay [13], in assay [7], in [8], in assay [12] and in assay [1] was inactive. The call in assay [2] was inactive. Moreover, the max response is -13.7% in [6]; 2.92% and 14.4% in [10]; -7.4% in assay [11]. The Potency entry in [9], in [3] and in assay [4] was “inactive” throughout.
Consider `Cc1ccc(S(=O)(=O)NC(=O)NN2CCCCCC2)cc1`, for which the max response was 1.34% in assay [6]; -5.27% and 9.03% in [10]; -0.908% in [11]. Besides, the outcome in assay [7], in assay [8], in assay [12], in [1] and in assay [2] was inactive. The Potency result in assay [9], in assay [3] and in [4] was “inactive” in each case.
As for `CSc1ccc(C(=O)c2[nH]c(=O)[nH]c2C)cc1`, the outcome in [7], in [8], in [1] and in [2] was inactive. Also, the Potency result in assay [9], in [3] and in assay [4] was “inactive” each time. The max response in assay [10] is 9.34% and 5.87%.
As for `O=C1CC2(CCCC2)CC(=O)N1CCCCN1CCN(c2ncccn2)CC1`, the outcome in assay [7], in assay [8], in assay [1] and in assay [2] was inactive. The Potency result in assay [9], in assay [3] and in [4] was “inactive” throughout.
As to `CN=C(NC#N)NCCSCc1nc[nH]c1C`, the outcome in assay [5], in assay [13], in [7], in [8], in assay [12] and in [1] was inactive. Further, in [2], the compound was called inactive. The max response in assay [6] was 0.359%; in [10], 2.14% and 13.4%; in [11], -3.45%. The Potency result in [9], in assay [3] and in assay [4] was “inactive” in each case.
Regarding `COc1ccc(CN(CCN(C)C)c2ccccn2)cc1`, the result in [5], in assay [13], in assay [7], in [8], in assay [12] and in [1] was inactive. In assay [2], the outcome was inactive. For the same compound, the max response in assay [6] is -3.41%; in assay [10], -1.15% and 9.8%; in assay [11], -9.66%. For the same compound, the Potency entry in assay [9], in [3] and in assay [4] was “inactive” throughout.
For `CCCCNC(=O)NS(=O)(=O)c1ccc(C)cc1`, the call in assay [5], in [13], in assay [7], in assay [8], in assay [12] and in assay [1] was inactive. The compound was called inactive in assay [2]. Besides, the max response in assay [6] is 6.42% and -5.96%; in assay [10], 0.702% and 32.7%; in assay [11] it was 2.43% and -13.2%. Moreover, the Potency entry in assay [3] and in assay [4] was “inactive” each time.
For the compound `CCN(CC)CCOCCOC(=O)C1(c2ccccc2)CCCC1`, the outcome in [7], in assay [8], in assay [1] and in [2] was inactive. The Potency entry in assay [9], in assay [3] and in [4] was “inactive” in each case.
With `Cc1nc2c([nH]1)c(=O)n(C)c(=O)n2Cc1ccco1`, the outcome in assay [7], in assay [8], in assay [1] and in assay [2] was inactive. Moreover, the Potency entry in assay [9], in assay [3] and in [4] was “inactive” each time. Besides, the max response in assay [10] was -4.35% and 2.16%.

The values are drawn from PubChem BioAssay (NCATS).
